TDP1 cell noCPT: qHTS for Inhibitors of human tyrosyl-DNA phosphodiesterase 1 (TDP1): qHTS in cells in absence of CPT; Potency, µM (series often up to 46.2 µM), without a hit: top-dose activity change, negative = growth inhibition, most hits filed as inhibitors; DT40 Tdp1-/- hTDP1 cells, no CPT, ATP luminescence, 48 h; hit rate 15% among 420,000; further: potency means the concentration at half of the fitted maximal effect; nearly all actives have a fitted effect of over 55% in size
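Compound effects on proliferation are scored in DT40 Tdp1-/-;hTDP1 cells in the absence of CPT. ATP levels (CellTiter-Glo luminescence) are recorded after a ≥48 hr, 37 °C incubation.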
DT40 TDP1 CPT: qHTS for Inhibitors of human tyrosyl-DNA phosphodiesterase 1 (TDP1): qHTS in cells in presence of CPT | AID 686979, 2013 | chicken DT40 Tdp1-/-;hTDP1 cells + 20 nM CPT, ATP luminescence, 48 h | Potency, µM (highest dose often 46.2 µM), for inactives: top-dose activity change, negative = growth inhibition, actives largely listed as inhibitors | hit rate 12% among 420,000; further: potency means the concentration at half of the fitted maximal effect; nearly all actives have a fitted effect of over 55% in size
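Cell growth measured by CellTiter-Glo luminescence after a minimum 48 h, 37 C compound exposure with 20 nM CPT in Tdp1-knockout DT40 cells stably expressing hTDP1, seeded 400/well; qHTS titration format.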
CtBP-E1A blk: qHTS Assay for Inhibitors of the CtBP/E1A Interaction | activity change, % (concentration not given with the values) | AlphaScreen GST-E1A/His-CtBP binding, 1536-well; active compounds read low | AID 651724, 2012 | hit rate 0.49% among 340,000; in the data active means activity change below about -65%; inconclusive means mostly about -30% to -63%
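In 5 uL wells, 23 nL compound meets equimolar GST-E1A and His-CtBP (5X stock 125 nM each) for 2 h, 37 °C. Beads (5X, 50 ug/mL) then 1 h, 37 °C, dark.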
Six1-Eya2 inh: qHTS Assay for Inhibitors of the Six1/Eya2 Interaction; AID 651725, 2012; activity change, % (concentration not given with the values); AlphaScreen GST-Six1/His-Eya2 binding, biochemical; active compounds read low; Homeobox protein SIX1 (Homo sapiens) + Protein phosphatase EYA2 (Homo sapiens), …; hit rate 0.56% among 360,000; in the data active means activity change below about -65%; inconclusive means mostly about -30% to -63%
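GST-Six1 + His-Eya2 (5X stock: 250/500 nM); Tris pH 8.0, 300 mM NaCl, 0.05% BSA, 0.02% Tween 20; GSH donor/Ni acceptor beads; 1 h 37 °C dark; AlphaScreen readout.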
TDP1 inh: qHTS Assay for Inhibitors of Tyrosyl-DNA Phosphodiesterase (TDP1); hit rate 0.28% among 350,000; Potency, µM (top dose mostly 130 µM), for inactives: top-dose activity change, negative = inhibition, usual class: inhibitors; AID 485290, 2010; Tyrosyl-DNA phosphodiesterase 1 (Homo sapiens), Q9NUW8; recombinant TDP1, AlphaScreen DNA substrate cleavage; further: potency means the concentration at half of the fitted maximal effect; nearly all actives have a fitted effect of over 40% in size
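AlphaScreen read-out: signal falls as enzyme removes the 3' tyrosine-FITC from a 5'-biotinylated DNA oligo (15 nM, 5 min, RT). Enzyme was E. coli-made recombinant Tdp1 at 1 nM, exposed to compound for 15 min beforehand; beads 10 ug/ml, 10 min.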
IL1B secr inh: qHTS for Inhibitors of Inflammasome Signaling: IL-1-beta AlphaLISA Primary Screen; THP-1 LPS/ATP IL-1B secretion, AlphaLISA, 16 h; active compounds read low; activity change, % at 57.5 µM; hit rate 4.7% among 360,000; in the data active means activity change below about -50%; inconclusive means mostly about -30% to -49%
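Secreted IL-1B measured by AlphaLISA bead assay after 16 h compound exposure of THP-1 cells; compounds (final up to 57.5 uM) added 1 h before LPS (250 ng/mL) and ATP (1.25 mM) stimulation; lower signal means less secretion.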
* marks the source's active call; other numbers are inactive results; i = inactive; u = inconclusive; x = no result given; [ ] = remark or other dose. Most compounds without a hit are left out; they make up all but 18% or so of the library. Unless noted, the call rests on the fitted dose curve; in most records, active means well fitted curve in the direction sought with a large enough effect; inconclusive means small, poorly fitted or top-dose-only effect, or another doubt; inactive means no such curve, though single readings can be large; an effect the other way counts as inactive or inconclusive. On the % scale 0 is the no-effect control and ±100 the full control effect.

SMILES | TDP1 cell noCPT | DT40 TDP1 CPT | CtBP-E1A blk | Six1-Eya2 inh | TDP1 inh | IL1B secr inh
CC(C)c1cc[n+](-c2nc([O-])sc2C=O)cc1 | 6% | -5% | -9 | -11 | -1% | 10
Oc1cc(O)c(CN2CCOCC2)cc1CN1CCOCC1 | 1% | 22% | -3 | -1 | x | 9
COc1ccc(N2CCN(Cc3nc4scc(-c5cccs5)c4c(=O)[nH]3)CC2)cc1 | u | -8% | -3 | -10 | 0% | -69*
CN(Cc1ccccc1)C(=O)[C@@H]1CCCN1C(=O)[C@@H]1CCCN1C(=O)c1ccc(Cl)cc1 | -24% | -22% | -2 | -6 | x | 34
Cc1ccc(Nc2nc3c(s2)CCC3)c(C)c1 | u | u | -5 | -6 | 8% | -20
O=C(N/N=C/c1cccnc1)c1cc(-c2cccs2)nc2ccccc12 | 16µM* | u | -8 | -8 | 2% | 30
COc1cccc2cc(C(=O)N(Cc3cccs3)Cc3cccs3)c(=O)oc12 | u | -7% | x | x | 1% | x
Cc1cc(NC(=O)OC(C)(C)C)c(-n2nnnc2C(C(=O)c2ccc3c(c2)OCO3)N2CCN(c3ccccn3)CC2)cc1C (stereo not given) | 16µM* | 23µM* | 1 | -5 | x | -12
O=C(NCCO)c1cccc2c1C(=O)c1ccccc1-2 | u | -25% | -3 | -4 | 5% | -25
COc1cccc(NC(=O)[C@H](CC(C)C)NC(=O)N2CCn3c2nc2ccccc23)c1 | u | u | -3 | -1 | 0% | -5
O=C1C=C(O)c2ccccc2C1=O | -2%[9.04 µM] | u | x | x | 4% | x
N#C/C(=C(\O)Cc1ccccc1)c1nc2ccccc2[nH]1 | u | u | 1 | -7 | -2% | 0
CC1CCN(CCOc2ccc(C(=O)c3ccccc3)cc2)CC1 | u | 16µM* | 2 | -8 | x | -5
CCOC(=O)N1CCc2c(sc(NC(=O)c3ccc(Cl)s3)c2C(N)=O)C1 | x | x | x | x | -3% | x
COc1ccc(Br)c(C(=O)NNC(=O)c2ccc(NS(=O)(=O)c3cccs3)cc2)c1 | 0% | -12% | 2 | -13 | 3% | 4
COc1ccc(N2CCN(CC(=O)NC(C)c3ccccc3)CC2)cc1 (stereo not given) | -21% | 20% | -13 | 0 | x | -12
CCCCC(CC)C(=O)Nc1cc(C(=O)NCCC)ccc1N1CCC2(CC1)CC(c1ccccc1)=NO2 (stereo not given) | u | 6.5µM* | -1 | -8 | x | -17
COc1ccccc1CN1CC(C(=O)NCc2ccc(SC)cc2)CCC1=O (stereo not given) | 4% | 12% | 1 | -14 | 2% | i
CCCCC1CC(C)(C(=O)CSc2nc3ccccc3s2)OC1=O (stereo not given) | 0.65µM* | -3% | 19 | 0 | -9% | 14
Cc1ccccc1NC(=O)C1CCN(C(=O)c2cnn(-c3ccccc3)c2-n2cccc2)CC1 | 16µM* | u | x | x | -5% | x
COc1ccc(-c2nc3cc(C)ccc3cc2CN(C(=O)c2cc(C)nn2C)C2CC2)cc1OC | 21µM* | u | x | x | x | x
Cc1cc(C(=O)N2CCC2(C)C(=O)NS(=O)(=O)c2cccc(Cl)c2)nn1C (stereo not given) | u | -22% | -6 | 0 | x | 0
Cc1ccc(NS(=O)(=O)c2ccc(CCC(=O)NC3CC3)cc2)cc1 | u | -19% | 6 | 4 | 1% | 21
CC(=O)Nc1cc(NC(C)=O)cc(C(=O)OCC(=O)Nc2ccc(S(=O)(=O)NC3=NCCCCC3)cc2)c1 | 10% | -2% | -1 | -1 | -7% | 29
O=C1Nc2ccc(Br)cc2/C1=C/C1CC=CCC1 (stereo not given) | u | 18µM* | -1 | -2 | -4% | -99*
SMILES | TDP1 cell noCPT | DT40 TDP1 CPT | CtBP-E1A blk | Six1-Eya2 inh | TDP1 inh | IL1B secr inh
O=C(Nc1ccc(Br)cc1Cl)c1ccc2c(=O)n3c(nc2c1)CCC3 | 18µM* | 21µM* | -1 | -10 | 2%[0.505 µM] | -8
CCCCNS(=O)(=O)c1ccc2nc(SCC(=O)c3ccccc3OC)[nH]c2c1 | u | 10µM* | -12 | -9 | 8% | u
Cc1ccc(-c2nn(CC(=O)NC3CCCC3)c3c2cnc2ccc(F)cc23)cc1C | 12µM* | u | x | x | 3% | x
COCCNS(=O)(=O)c1cccn1-c1ncc(C(F)(F)F)cc1Cl | u | -17% | 3 | 6 | 5% | 23
Cc1c(-c2nc(N)nc(Nc3ccccc3)n2)oc2ccccc12 | 16µM* | u | -2 | -11 | 6% | u
COc1ccc(N2CC(C(=O)N3CCN(c4ccccc4OC)CC3)CC2=O)cc1 (stereo not given) | -28% | -19% | 6 | 7 | x | -7
Cc1noc(C)c1C(=O)N1CCC[C@@]2(CCN(C(=O)Nc3cccc(F)c3)C2)C1 | u | -2% | x | x | x | x
Cc1ccc(C(=O)N/N=C2\CC3CC=CC23)c(C)c1 (stereo not given) | -3% | -2% | x | 9 | 2% | -7
Cc1c(C)n(Cc2ccccc2)c2ccc(C(=O)OCCN(C)C)cc12 | 12µM* | u | -23 | u | 15% | -26
COc1ccccc1-n1c(SCC(=O)Nc2ccc(Br)cc2)nc(O)cc1=O | -1% | 17% | 9 | 2 | x | 21
COc1ccc(OCCSc2nnc3sc4ccccc4n23)cc1 | u | u | 1 | -18 | 6% | -79*
CC(C)(C)OC(=O)NCCCCCNC(=O)c1nc[nH]c1C(=O)NCCCCCNC(=O)OC(C)(C)C | 10µM* | 12µM* | -8 | 4 | 4% | 19

High-throughput results deposited in PubChem BioAssay by National Center for Advancing Translational Sciences (NCATS).
